Assay results as given in PubChem BioAssay (NCI).
This is part of a sample that, as a whole, favours compounds with a hit. Of some 79,000 tested, about 15% had one in any assay. Rule as the data show it: active = growth inhibition above about 70%; inactive = the rest.

Experiments:
[1] = NCI Yeast Anticancer Drug Screen. Data for the rad50 strain (AID 155);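 also: 0% = growth of vehicle-only cultures of the same strain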; details: S. cerevisiae rad50 strain growth inhibition; at 50.0 µM; hits give high values
In short: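 Compounds were tested on a yeast strain with an engineered DNA damage repair alteration; the reported value is growth inhibition normalised to vehicle treatment.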

[2] = NCI Yeast Anticancer Drug Screen. Data for the mec2-1 strain (AID 157); details: S. cerevisiae mec2-1 strain, at 50.0 µM, hits give high values
In short: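 Mutant yeast (mec2-1) grown with compound; growth inhibition relative to vehicle control reported.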

[3] = NCI Yeast Anticancer Drug Screen. Data for the sgs1 mgt1 strain (AID 161);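 also: 0% = growth of cultures given vehicle only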; details: S. cerevisiae sgs1 mgt1 strain, at 50.0 µM, hits give high values
In short: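 Growth of a repair-deficient yeast mutant was monitored after compound treatment and expressed as inhibition relative to vehicle-treated cultures.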

[4] = NCI Yeast Anticancer Drug Screen. Data for the cln2 rad14 strain (AID 165);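 also: 0% = growth equal to vehicle treated cultures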; details: S. cerevisiae cln2 rad14 strain, at 50.0 µM, hits give high values
In short: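 Readout is yeast growth inhibition versus vehicle-treated controls, using a strain with cln2 and rad14 alterations exposed to compound.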

[5] = NCI Yeast Anticancer Drug Screen. Data for the bub3 strain (AID 167); details: S. cerevisiae bub3 mutant strain, at 50.0 µM, hits give high values
In short: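 Growth of a checkpoint-deficient yeast mutant is measured after compound exposure. Values represent inhibition relative to vehicle.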

[6] = NCI Yeast Anticancer Drug Screen. Data for the mlh1 rad18 strain (AID 175); details: S. cerevisiae mlh1 rad18 strain growth inhibition; at 50.0 µM; hits give high values
In short: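 Genetically defined yeast (DNA repair-deficient) exposed to compounds; growth inhibition determined relative to vehicle.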

Measured: growth inhibition

NC(CSCCSCCSCC(N)C(=O)O)C(=O)O (stereo unspecified)
inactive: [1] -4.45% | [2] 0.1% | [3] 11.2% | [4] -9.05% | [5] -38.4% | [6] -4.5%

NNC(=O)CC(N)C(=O)O (stereo unspecified)
inactive: [1] 9% | [2] 4.4% | [3] -4.2% | [4] -20.7% | [5] 1.15% | [6] 2%

C/C(=N/S(=O)(=O)c1ccc(C)c(C)c1)OC(C)C
inactive: [1] 2.6% | [2] 6.9% | [3] 7.95% | [4] -55.1% | [5] 13.1% | [6] -1.2%

CC(C)=NNC(=O)c1ccccc1CC(O)(c1ccccc1)c1ccccc1
inactive: [1] 22.1% | [2] 5.25% | [3] 10.2% | [4] -35.6% | [5] -24.4% | [6] 15.2%

COc1cccc(C(=O)c2ccncc2)c1OC
inactive: [1] -10.2% | [2] -4.65% | [3] -5.6% | [4] 4.4% | [5] 1.1% | [6] -4.85%

Nc1nc(Cc2ccccc2)cs1
inactive: [1] 24.7% | [2] 24.7% | [3] 16.1% | [4] 7.5% | [5] 3.35% | [6] 12.6%

Cn1ncc2c(Nc3cc(Cl)ccc3Cl)ncnc21
inactive: [1] -3.05% | [2] -1.9% | [3] 4.35% | [4] -52.8% | [5] 3.7% | [6] -1.95%

CS(=O)(=O)CCCCCCCCCCS(C)(=O)=O
inactive: [1] 9.45% | [2] 2.45% | [3] -4.35% | [4] -23.7% | [5] 5% | [6] 4.5%

C1CN(SSN2CCSCC2)CCS1
inactive: [1] -2.1% | [2] -18.5% | [3] 6.5% | [4] -100% | [5] 7.15% | [6] -14.5%

Cc1nc2c(o1)C(=Nc1ccccc1)c1ccccc1C2=Nc1ccccc1
inactive: [1] -7.45% | [2] -23.4% | [3] 1.45% | [4] -13.9% | [5] -20.1% | [6] -9.65%

CC1(C)OCC2OC(n3cnc4c(N)nc(Cl)nc43)C(OS(C)(=O)=O)C2O1 (stereo unspecified)
inactive: [1] 3.75% | [2] 16.9% | [3] -13.2% | [4] 8.7% | [5] 4.15% | [6] 30%

O=C1N=C2SC(=S)NC(=S)N2NC12c1ccccc1-c1ccccc12
inactive: [1] 30.1% | [2] -11.4% | [3] 31% | [4] 10.5% | [5] 16.4% | [6] 19.6%

O=C(N/N=C\c1ccc(Cl)cc1Cl)c1ccccc1S
inactive: [1] -59.4% | [2] 6.45% | [3] -4.55% | [4] -0.2% | [5] -13.2% | [6] 5%

CCN1CCCC(SC(=O)C(O)(c2ccccc2)c2ccccc2)C1 (stereo unspecified)
inactive: [1] -16.6% | [2] -5.75% | [3] -22.1% | [4] -15.2% | [5] -4.15% | [6] 0.15%

CN1C(=O)NC(C)(CCOCc2ccccc2)C1=O (stereo unspecified)
inactive: [1] 8.85% | [2] 0.45% | [3] 0.25% | [4] -1.25% | [5] 6.65% | [6] 8.65%

O=[N+]([O-])c1nccn1COCCI
inactive: [1] 7.25% | [2] 15.4% | [3] -0.2% | [4] 3.3% | [5] 7.75% | [6] 52.3%

Cc1nn(-c2ccc([N+](=O)[O-])cc2)c2c1C(C)(C)C(C#N)=C(N)O2
inactive: [1] -9.9% | [2] -6.7% | [3] -3.5% | [4] -3.55% | [5] 0.65% | [6] 6.95%

CC(=O)Nc1ccc(S(=O)(=O)CCN2C(=O)c3ccccc3C2=O)cc1
inactive: [1] -4.55% | [2] -8.85% | [3] 12.3% | [4] -62.5% | [5] 4.35% | [6] -16.8%

CN/C=C(/c1ccc(OC)cc1)C(O)c1ccc(OC)c(OC)c1 (stereo unspecified)
inactive: [1] -17.9% | [2] -16.2% | [3] -38% | [4] 2.75% | [5] -10.8% | [6] -20.4%

Nc1ncc2[nH]c(I)nc2n1
inactive: [1] 16.9% | [2] 19.9% | [3] 0.65% | [4] 0.7% | [5] 40.2% | [6] 26.4%

CCCC(CC)=C(c1ccc(OC(C)=O)cc1)c1ccc(OC(C)=O)cc1
inactive: [1] 44.4% | [2] 24.3% | [3] 51.5% | [4] 38.9% | [5] 31% | [6] 54.7%

CN(C)c1nc2oc(-c3ccccc3)c(-c3ccccc3)c2c2nnnn12
inactive: [1] 12% | [2] 8.05% | [3] 2.65% | [4] 15.8% | [5] 1.65% | [6] -11.9%

O=C1CCC(N2C(=O)c3ccccc3C2=O)C(=O)O1 (stereo unspecified)
inactive: [1] -21.9% | [2] -5.45% | [3] -0.95% | [4] -38% | [5] 8.5% | [6] -12.9%

CN(C)c1ccc(/C=C\C(O)c2ccccc2)cc1 (stereo unspecified)
inactive: [1] 22.7% | [2] 11.3% | [3] 32.2% | [4] 7.6% | [5] 2.55% | [6] 42%

CC12CCC(C(=O)n3c1nc1ccccc13)C(C)(C)O2 (stereo unspecified)
inactive: [1] 8.15% | [2] -6.85% | [3] -7.45% | [4] 4% | [5] 4.25% | [6] -12.3%

CCOC(=O)c1nc2ccc(C(F)(F)F)cc2nc1Nc1ccc(OC)c(OC)c1
inactive: [1] -16.7% | [2] -11.9% | [3] -15.7% | [4] -6.15% | [5] -17.4% | [6] -8.75%

CC(=N\N=C(c1ccccc1)c1ccccc1)/C(C)=N/N=C(c1ccccc1)c1ccccc1
inactive: [1] -22.1% | [2] -8.15% | [3] -13.8% | [4] -9% | [5] -1.15% | [6] -17.8%

COC(=O)C(=O)C(C(=O)C(=O)Nc1cccc([N+](=O)[O-])c1)c1nc2ccc(Cl)cc2[nH]c1=O (stereo unspecified)
inactive: [1] 15% | [2] -22.2% | [3] 14.2% | [4] -19.1% | [5] -1.5% | [6] 0.2%

C/C(=N\N)c1ccc(-c2ccccc2)cc1
inactive: [1] 10.6% | [2] 8.9% | [3] 6.45% | [4] -32.8% | [5] -30.7% | [6] -5.4%

O=S(=O)(O)O.[NH-]CC1(C[NH-])CCCCC1.[Pt+2]
inactive: [1] -13% | [2] 17.9% | [3] -3.15% | [4] -0.7% | [5] -28.6% | [6] -46.4%

CN(C)C1CCC(C=C(C2CCC(CC(=O)O)CC2)C2CCC(CC(=O)O)CC2)CC1 (stereo unspecified)
inactive: [1] -2.95% | [2] -21.5% | [3] 9.6% | [4] 13.6% | [5] 1.05% | [6] 6.3%

COC(=O)NC1(NC(=O)OC)NC(=O)c2cc(OC)c(OC)cc2N1
inactive: [1] 6.25% | [2] -10.4% | [3] 27.4% | [4] -16.5% | [5] 6.55% | [6] 5.75%

CC1(n2[nH]c(=O)n(-c3ccccc3)c2=O)Cn2c(=O)n(-c3ccccc3)c(=O)n2-c2ccccc21 (stereo unspecified)
inactive: [1] -49.2% | [2] -0.3% | [3] -1% | [4] 18.7% | [5] -5.2% | [6] 9.1%

O=C(CC(=O)C(F)(F)F)Nc1cccc2ccccc12
inactive: [1] 6.65% | [2] -3.1% | [3] 10.6% | [4] -84.5% | [5] 0.1% | [6] 1.05%

C(=C\c1ccc2ccc(/C=C/c3ccccc3)cc2c1)/c1ccccc1
inactive: [1] -15.2% | [2] 14.7% | [3] 12.1% | [4] -26.8% | [5] 8.25% | [6] -17.1%

Nc1[nH]n(-c2ccccc2)c(=O)c1C1c2ccccc2Sc2ccccc21
inactive: [1] 8.7% | [2] 11.2% | [3] 16.4% | [4] -66.6% | [5] 15.2% | [6] 16.2%

COc1ccc(-c2cc(-c3ccco3)c(C#N)c(=S)n2C2OC(COC(C)=O)C(OC(C)=O)C(OC(C)=O)C2OC(C)=O)cc1 (stereo unspecified)
inactive: [1] 19.6% | [2] -4.25% | [3] 12.7% | [4] -2.75% | [5] 4.25% | [6] 34.2%

O=S(=O)(c1ccccc1)c1ccccc1Br
inactive: [1] 8% | [2] 14.8% | [3] -3.3% | [4] -18.4% | [5] -10.2% | [6] 35%

C=CCCCCCCCCCCCC
inactive: [1] -20.1% | [2] 0% | [3] -20.8% | [4] 0.8% | [5] -21.2% | [6] -0.4%

CN(C)c1nc(Cl)cc2nc(Cl)cn12
inactive: [1] 0.25% | [2] 5.7% | [3] 2.5% | [4] -0.35% | [5] -8.15% | [6] 0.5%

COc1ccc(/C(=C/n2ccnc2)C(O)c2ccc(OC)c(OC)c2)cc1OC (stereo unspecified)
inactive: [1] -16.5% | [2] -11.8% | [3] -31.8% | [4] -2.25% | [5] -2.8% | [6] -11.3%
